# Only some compounds are listed: those with a hit (about 5.9% of all), similar ones and a draw of the others.
# HepG2 tox = HepG2 cytotoxicity, counter-screen for TGF-b inhibitors. AID 588856. Potency, µM (doses to about 46.1 µM), for inactives: at the top dose activity change, negative = cytotoxicity, most hits filed as cytotoxic. HepG2 CAGA-GFP viability, ATP luminescence, 18 h. 410,000 compounds, 0.76% hits
#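 CellTiter-Glo luminescence gave cytotoxicity after 18 hours at 37 degrees C. The cells were HepG2 CAGA-GFP in 1% FBS DMEM, stimulated with 500 pg/mL TGF-beta after compound addition. %Activity was normalised to no-cell wells (complete cell-killing) and DMSO (no toxicity), and curves were fitted and classified.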
# TGFb inhibitor = TGF-b pathway inhibition; HepG2 CAGA-GFP TGF-b/SMAD3 reporter, GFP fluorescence, 18 h; TGF-beta stimulated, 500 pg/mL final; Potency, µM (highest dose often 46.1 µM), inactives show at the top dose activity, negative = inhibition, usual class: inhibitors; 410,000 compounds, 1.2% hits; further: on the % scale 0 is the no-effect control and ±100 the full control effect; nearly all actives have a fitted effect of over 65% in size
#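 HEPG2 CAGA-GFP cells (1000/well, DMEM with 1% FBS) were pre-incubated 2 h at 37 degrees C, given compound by pin tool, then stimulated with TGF-beta at 500 pg/mL final for 18 h before per-cell GFP fluorescence imaging.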
# ATXN2 expr inh = reduces ATXN2 reporter expression in HEK-293 cells; Potency, µM (series often up to 57 µM), inactives show at the top dose activity change, negative = inhibition, usual class: inhibitors; HEK-293 ATXN2-luciferase reporter, luminescence, 24 h; AID 1745845; 360,000 compounds, 0.72% hits; further: on the % scale 0 is the no-effect control and ±100 the full control effect; nearly all actives have a fitted effect of over 55% in size
#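 qHTS (up to 57 uM final) was run with 24 h compound exposure of reporter cells at 37 °C. Each well was multiplexed: SteadyGlo luminescence measured ATXN2-luciferase expression after a fluorogenic Gly-Phe-AFC viability readout (25 uM final).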
# S2 tox = viability counter-screen for ATXN expression inhibitors | S2 cells (HEK-293 line with an ATXN2-luciferase reporter) viability, CellTiter-Fluor protease fluorescence, 24 h | Potency, µM (highest dose often 56.7 µM), hits mostly cytotoxic | 400,000 compounds, 0.49% hits; further: nearly all actives have a fitted effect of over 40% in size
# KB-V1 cytotox = KB-V1 MDR subline cytotoxicity; Potency, µM (series often up to 46.1 µM), most hits filed as cytotoxic; AID 1347076; KB-V1 MDR cells viability, CellTiter-Glo, 72 h; 400,000 compounds, 3.4% hits; further: on the % scale 0 is the no-effect control and ±100 the full control effect; nearly all actives have a fitted effect of over 60% in size
#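 Cells of the MDR subline KB-V1 are plated, dosed with compound at multiple concentrations, and incubated 72 h at 37 degrees C; CellTiter-Glo is then added and luminescence read after 10 min.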
# KB-3-1 tox = KB-3-1 parental cell cytotoxicity. KB-3-1 viability, CellTiter-Glo ATP luminescence, 72 h. 400,000 compounds, 1.4% hits. Potency, µM (doses to about 46.1 µM), usual class: cytotoxic; further: on the % scale 0 is the no-effect control and ±100 the full control effect; nearly all actives have a fitted effect of over 60% in size
#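 Using CellTiter-Glo luminescence, growth of non-resistant KB-3-1 adenocarcinoma cells is assessed 72 h after pin-tool compound addition at 37 °C. Normalized responses across the concentration series yield fitted curves.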
# * = called active by the depositor; i = inactive; ? = inconclusive; nt = no result given. The call rests on the fitted dose curve; in most records, active means well fitted curve in the direction sought with a large enough effect; inconclusive means small, poorly fitted or top-dose-only effect, or another doubt; inactive means no such curve, though single readings can be large; an effect the other way counts as inactive or inconclusive. Potency means the concentration at half of the fitted maximal effect.
SMILES,HepG2 tox,TGFb inhibitor,ATXN2 expr inh,S2 tox,KB-V1 cytotox,KB-3-1 tox
O=C(N/N=C\c1c(O)ccc2ccccc12)c1ccc(O)cc1,-31.9%,-0.3%,?,?,i,i
O=C(COc1ccccc1)N1CCN(c2nnc(-c3ccccc3)c3ccccc23)CC1,-9.6%,-13.7%,-31.4%,i,4.11µM*,?
CSCC(=O)NC1CCCN(C2Cc3ccccc3C2)C1 (stereo not given),7.94µM*,?,-4.2%,?,i,i
CN(C(=O)CSc1ncnc2sccc12)C1CCCCC1,3.4%,4.6%,57.9%,i,5.17µM*,i
COCCCN1C(=O)C(CC(=O)NCc2cccc3ccccc23)CC(C(=O)N2CCOCC2)=C1C (stereo not given),-7.0%,1.8%,-1.9%,i,i,i
Cc1ccnc(NC(=S)NC(=O)c2ccco2)c1,-18.6%,3.8%,37.1%,i,i,i
Nc1nn(-c2ccccc2)c(N)c1N=Nc1ccccc1,2.0%,?,74.7%,i,5.8µM*,?
COc1ccc(/C=C2/CCc3ccccc3C2=O)cc1OC,-29.8%,-28.6%,8.6%,?,?,i
COc1ccc(C)cc1S(=O)(=O)N1CCCCCC1,-1.2%,2.9%,0.9%,i,i,i
O=c1cc(NCCc2ccccc2)c2ccccc2o1,-14.9%,-0.6%,22.2%,?,13µM*,?
COc1ccc(S(=O)(=O)Nc2ccc3c(c2)CCC3)cc1,-30.6%,11.2µM*,-17.8%,i,?,i
Cc1ccccc1/C=C/c1nc2ccccc2c(=O)n1CCc1ccccc1,-5.5%,-7.9%,-4.1%,nt,2.59µM*,i
Cc1c(Cl)cccc1NS(=O)(=O)c1ccc(-c2cnc(C3CC3)o2)cc1,-109.0%,2.82µM*,0.0%,?,?,?
CCOC(=O)C1CCN(c2c(C(=O)c3ccc(OCC)cc3)cnc3ccc(OC)cc23)CC1,-32.5%,8.91µM*,?,?,?,i
COc1cc(Cl)c(S(=O)(=O)N2CCN(c3c(C)cccc3C)CC2)cc1Cl,-17.0%,18.4%,3.4%,i,?,i
O=C(NC(Nc1ncc(S(=O)(=O)c2ccc([N+](=O)[O-])cc2)s1)(C(F)(F)F)C(F)(F)F)c1ccc(Cl)cc1,-39.2%,?,14.1µM*,?,?,20.6µM*
COc1ccc(Sc2nc(-c3ccccn3)ncc2OC)cc1,-13.7%,-3.0%,22.4µM*,?,?,i
COc1cc(-c2cc(C)c3cccc(OC)c3n2)cc2c1OCCN(C(=O)CCn1nc(C)cc1C)C2,nt,nt,nt,i,nt,nt
Cc1ccnc(NC(=O)/C=C/c2cccs2)c1,-25.7%,-23.7%,10.2%,i,11.6µM*,?
C[C@@H](CC#N)CN1CC[C@H](C(C)(C)C)CCC1=O,-5.5%,-0.6%,-6.2%,i,i,i
CC1(C)NC(=O)N(CC(O)COc2ccc(-c3ccc(C#N)cc3)cc2)C1=O (stereo not given),-20.1%,?,-16.2%,i,20.6µM*,i
CC(C)CS(=O)(=O)c1oc(-c2ccc(F)cc2)nc1S(=O)(=O)c1ccccc1,7.08µM*,3.16µM*,nt,nt,nt,nt
O=C(NCc1ccncc1)C(=O)N/N=C/c1ccc(OCc2ccccc2)cc1,0.0%,14.4%,-14.3%,i,i,i
COC1=Nc2ccccc2N2CCN=C12,-18.2%,1.0%,-2.6%,i,i,i
COc1cccc(CNC(=O)c2c(C)oc3nc(C)nc(N4CCOCC4)c23)c1,-19.9%,-0.3%,nt,nt,nt,nt
SMILES,HepG2 tox,TGFb inhibitor,ATXN2 expr inh,S2 tox,KB-V1 cytotox,KB-3-1 tox
Cc1ccc2nc(C3CCCCC3)c(CC(C)(C)C)n2c1,-25.0%,?,-32.1%,22.4µM*,i,i
COc1cccc(NS(=O)(=O)c2ccc3c(c2)CCCN3C(C)=O)c1,-17.8%,4.4%,-1.4%,i,20.6µM*,i
Cc1cccc(NC(=O)CSc2nnc(-c3cccs3)o2)c1,-27.6%,6.4%,86.4%,i,i,i
Cc1cn([C@@H](CCCCNC(=O)OC(C)(C)C)C(=O)NCCCCCCCCCCC(=O)N2CCN(C(=O)OC(C)(C)C)CC2)nn1,-11.5%,11.2µM*,?,15.8µM*,i,?
COC(=O)c1ccc(/C=N/N2CCN(Cc3ccc(C)cc3C)CC2)cc1,-16.1%,?,-19.4%,i,18.4µM*,i
CC1Oc2ccccc2N(CC(=O)NCc2ccc3c(c2)OCO3)C1=O (stereo not given),6.4%,11.6%,24.9%,i,i,i
O=[N+]([O-])c1ccc(N2CCN(c3ccccc3Cl)CC2)cn1,-1.9%,-0.7%,-6.7%,i,?,5.17µM*
COc1ccc(C(=O)c2c(-c3ccc(OC)cc3)oc3ccccc23)cc1,-11.2%,-5.6%,-4.6%,i,i,i
O=C(Nc1cccc(-c2csc(-c3ccccc3)n2)c1)c1cccs1,-42.1%,?,-15.3%,i,14.6µM*,i
CC1=C(C(=O)N2CCCCCC2)CC(CC(=O)NCCCCc2ccccc2)C(=O)N1CCC1=CCCCC1 (stereo not given),nt,nt,?,nt,16.4µM*,?
COC(=O)c1[nH]c2ccc(C)cc2c1NC(=O)CN1CCCC(C)(C)C1,-3.5%,?,-10.8%,?,?,20.6µM*
CC(C)(C)c1ccc(-n2ncc3c2CCCC3NC(=O)CN2CCCC2=O)cc1 (stereo not given),12.6µM*,-41.9%,-11.9%,i,8.2µM*,?
O=C(CCN1CCN(Cc2ccccc2)CC1)Nc1cccc(Cl)c1,-32.9%,-0.3%,-8.3%,i,23.1µM*,i
COc1ccccc1Cc1c(C2CCCCC2)nc2ccc(Cl)cn12,17.8µM*,?,?,?,i,?
CCc1ccccc1NC(=O)C1CCCN(c2ncnc3onc(C)c23)C1 (stereo not given),3.9%,-15.3%,-5.2%,i,i,i
COc1ccccc1C(=O)NCC(c1ccc(N(C)C)cc1)N1CCc2ccccc21 (stereo not given),-24.1%,?,nt,nt,i,i

# High-throughput results deposited in PubChem BioAssay by National Center for Advancing Translational Sciences (NCATS).
